Source: PubChem BioAssay
In the library only some 4% were active in any assay of this set; here they are far more common.
Mdm2-MdmX inh – inhibitors of human Mdm2-MdmX association, primary screen, cell-based, luminescence, split luciferase, SaOS-2, uHTS; SaOS-2 split-luciferase Mdm2/MdmX complementation; Protein Mdm4 (Homo sapiens) + E3 ubiquitin-protein ligase Mdm2 (Homo sapiens), …; inhibition, % at 8 µM; 330,000 compounds, 3% hits;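 active = inhibition of at least 50% at 8 µM in the primary screen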
Target sequence (O15151 whole entry, looked up): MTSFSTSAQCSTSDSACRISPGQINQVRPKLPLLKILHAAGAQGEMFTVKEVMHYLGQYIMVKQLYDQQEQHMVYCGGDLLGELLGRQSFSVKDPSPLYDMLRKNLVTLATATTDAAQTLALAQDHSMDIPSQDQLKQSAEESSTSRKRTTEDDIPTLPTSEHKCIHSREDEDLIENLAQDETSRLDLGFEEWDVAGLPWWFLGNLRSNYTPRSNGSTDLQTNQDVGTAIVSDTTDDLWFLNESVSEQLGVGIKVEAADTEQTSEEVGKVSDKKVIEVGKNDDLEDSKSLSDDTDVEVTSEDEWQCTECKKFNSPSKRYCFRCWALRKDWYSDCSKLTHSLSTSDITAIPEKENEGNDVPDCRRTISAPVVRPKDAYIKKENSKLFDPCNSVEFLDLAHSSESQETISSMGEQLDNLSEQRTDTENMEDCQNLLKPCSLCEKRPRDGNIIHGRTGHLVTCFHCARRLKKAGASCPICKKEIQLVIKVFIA
Target sequence (Q00987 whole entry, looked up): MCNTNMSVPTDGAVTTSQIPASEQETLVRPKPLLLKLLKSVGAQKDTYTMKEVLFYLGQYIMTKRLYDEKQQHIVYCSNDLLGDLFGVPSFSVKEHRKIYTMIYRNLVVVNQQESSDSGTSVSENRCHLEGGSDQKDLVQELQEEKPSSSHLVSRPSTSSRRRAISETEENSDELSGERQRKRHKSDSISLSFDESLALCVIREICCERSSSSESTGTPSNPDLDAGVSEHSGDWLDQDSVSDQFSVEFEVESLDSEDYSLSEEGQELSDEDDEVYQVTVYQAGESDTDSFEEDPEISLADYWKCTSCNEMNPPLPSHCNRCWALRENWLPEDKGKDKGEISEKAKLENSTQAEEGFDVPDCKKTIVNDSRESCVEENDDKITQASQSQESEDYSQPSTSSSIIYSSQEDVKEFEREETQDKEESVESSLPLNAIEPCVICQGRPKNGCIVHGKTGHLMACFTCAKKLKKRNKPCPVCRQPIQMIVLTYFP
Jurkat NFkB inh – inhibitors of induced NF-kB luciferase reporter, primary screen, TCR NF-kB activation inhibitor project, cell-based, luminescence, uHTS; Jurkat, PMA/ionomycin-induced NF-kB luciferase reporter; inhibition, % at 4 µM; 330,000 compounds, 0.53% hits; AID 435003, 2010; in the data active = inhibition above about 50%
Beta apoptosis – inhibitors of cytokine-induced beta cell apoptosis, primary screen, luminescence; INS-1E cytokine-induced death, ATP luminescence, 48 h; percent of positive-control rescue, neutral wells zero; protection from apoptosis, % (test concentration not listed); 300,000 compounds, 0.8% hits; AID 435005, 2010;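 active = Every replicate reaches about 75%, or at least half do and their mean reaches it too, limit read from the data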;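 note: 0% = cytokine-treated negative control wells and 100% = positive control rescue; higher means more ATP so stronger rescue from cytokine killing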
697 NFkB inh – inhibitors of PMA/ionomycin-induced NF-kB reporter, 697 cells, primary screen, B-cell NF-kB inhibitor project, cell-based, luminescence, uHTS; inhibition, % at 4 µM; AID 435022, 2010; 697 B-cell NF-kB luciferase reporter, 16 h; 330,000 compounds, 0.33% hits; in the data active = inhibition above about 35%
Gli-Sufu antag – Gli-Sufu pathway antagonists, primary screen, luciferase luminescence, Sufu-KO-LIGHT cells, uHTS; 340,000 compounds, 0.74% hits; AID 588413, 2011; inhibition, % at 5 µM; Sufu-KO-LIGHT fibroblasts, Gli luciferase reporter luminescence;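 active = inhibition above about 55%, limit read from the data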;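 note: 0% = DMSO-treated cells and 100% = wells with medium but no cells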
Gli-Sufu confirm – Gli-SUFU pathway antagonists, confirmation, single concentration, luciferase luminescence, Sufu-KO-LIGHT cells; shares compounds with Gli-Sufu antag; inhibition, % at 5 µM; 2,500 compounds, 40% hits; Gli luciferase reporter; AID 602428, 2012;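 active = mean inhibition at 5 µM reaching about 45%, limit read from the data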;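 note: plate controls were DMSO-treated cells for no effect and wells lacking cells for full effect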
SufuKO cytotox – cytotoxicity in Sufu-KO-LIGHT cells, confirmation, cytotoxicity control for Gli-SUFU antagonist project, cell-based, ATP luminescence, single concentration; shares compounds with Gli-Sufu antag; 2,500 compounds, 32% hits; AID 651994, 2013; cytotoxicity, % at 5 µM;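 active = mean cytotoxicity at 5 µM above about 25%, limit read from the data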;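 note: cells exposed to compound overnight for roughly 16 to 18 hours; plate controls were DMSO wells with cells for no effect and medium without cells for full effect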
Wnt3a cs – Wnt3a reporter signal inhibition, confirmation, counter-screen for Gli-SUFU antagonist project, Wnt-LIGHT cells, luminescence, single concentration; shares compounds with Gli-Sufu antag; Wnt3a-driven luciferase reporter; inhibition, % at 6.25 µM; 2,500 compounds, 20% hits; AID 651995, 2013;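 active = mean inhibition above about 25%, limit read from the data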
* hit, by the source's call; · = no result shown.

SMILES	Mdm2-MdmX inh	Jurkat NFkB inh	Beta apoptosis	697 NFkB inh	Gli-Sufu antag	Gli-Sufu confirm	SufuKO cytotox	Wnt3a cs
COc1ccc2[nH]cc(CCNC(=O)Cc3ccc(Cl)cc3)c2c1	-8	10	-7	-13	-16	·	·	·
CC1=CC(=O)Nc2ccccc2S1	·	·	·	·	20	·	·	·
COc1cc(C(=O)NNC(=S)NC(=O)c2ccc(F)cc2)cc(OC)c1OC	-5	10	7	25	57*	14	18	-19
CCn1cc(C(=O)NCc2ccc3c(c2)OCO3)c(=O)c2cc(F)c(N3CCN(C(=O)c4ccco4)CC3)cc21	38	14	27	-10	19	·	·	·
CSc1nc(-c2ccccc2)nc(C(C)C)n1	-2	2	-10	13	0	·	·	·
COc1cc(NC(=O)c2cccnc2)c(Cl)cc1NC(=O)c1ccccc1	10	4	6	0	-2	·	·	·
Cc1cc(C)n(CC(O)Cn2c3ccc(Cl)cc3c3cc(Cl)ccc32)c(=O)n1 (centres undefined)	24	6	17	27	8	·	·	·
Brc1ccc(-c2csc(N3CCCCCC3)n2)cc1	-46	-21	6	19	51	59*	1	27*
CCN(CC)S(=O)(=O)c1ccc(C)c(NC(=S)N2CCN(Cc3ccc4c(c3)OCO4)CC2)c1	29	27	·	-18	64*	43	24	7
O=C(Nc1ncc(Cc2cccc(Cl)c2)s1)c1cccs1	-42	-40	-1	-118	-25	·	·	·
CCCCc1nc(N2CCN(C(=O)c3ccco3)CC2)c(C#N)c2c1CCCC2	37	-3	18	-13	66*	25	12	35*
CCN(CC)S(=O)(=O)c1ccc(C)c(NC(=S)N2CCN(C/C=C/c3ccccc3)CC2)c1	36	29	33	-18	66*	39	31*	-8
CCC(=O)Nc1cc(-c2cc3ccccc3oc2=O)ccc1OC	-14	-115	5	-75	-99	·	·	·
CCCCCCCCCCOC(=O)C[N+](C)(C)C/C=C(/C)Cl	39	10	113*	-19	63*	69*	27*	35*
COC(=O)c1cc(S(=O)(=O)N2CCC(c3cc(OC)ccc3OC)C2)c[nH]1 (centres undefined)	34	21	45	-38	52	45	28*	5
O=C(OCCOc1cccc(Cl)c1)c1cc(S(=O)(=O)N2CCCCC2)ccc1N1CCOCC1	12	26	72	-34	64*	66*	36*	19
CCOC(=O)N1CCN(C(=O)C2CCN(S(=O)(=O)N3CCCC3)CC2)CC1	7	-6	-3	-8	56*	20	5	11
Cc1ccc(S(=O)(=O)N(C)CC(=O)NNC(=O)Cc2ccccc2F)cc1	-3	-98	0	-2	5	·	·	·
O=C(O)CN1C(=O)/C(=C2\C(=O)N(Cc3ccccc3Cl)c3ccccc32)SC1=S	·	·	4	·	57*	11	7	20
COc1ccc(CNCC(C)NCc2ccc(OC)c(OC)c2)cc1OC (centres undefined)	18	15	-5	-1	61*	7	25	-28
C/C(=N\Nc1cc(N2CCCCC2)nc(C)n1)c1ccc(Br)cc1	39	14	60	-50	79*	52*	45*	22
Nc1nonc1-n1nnc(C(=O)N/N=C/c2ccncc2)c1CSc1ccccc1	-4	3	1	-31	62*	27	20	2
O=C(Oc1c(-c2ccccc2)c(=O)n2c3c(cccc13)CC2)c1ccc(Cl)cc1	46	13	0	16	3	·	·	·
CCN(CC)C(=N)/C(C#N)=N/Nc1ccccc1	1	-34	2	-6	-21	·	·	·
COc1ccccc1C1=NOC(Cn2c(NCCOCCO)nc3c2c(=O)n(C)c(=O)n3C)C1 (centres undefined)	14	-20	2	-9	-2	·	·	·
SMILES	Mdm2-MdmX inh	Jurkat NFkB inh	Beta apoptosis	697 NFkB inh	Gli-Sufu antag	Gli-Sufu confirm	SufuKO cytotox	Wnt3a cs
Cc1cccc(OCCn2cc(/C=N/NC(=O)c3ccncc3)c3ccccc32)c1	-10	4	-1	-10	96*	27	29*	-13
c1ccc2c(c1)OCC(CNc1ncnc3sccc13)O2 (centres undefined)	·	·	107*	·	76*	74*	20	22
Cc1ccc(S(=O)(=O)Nc2nc(-c3ccccc3)cs2)cc1	6	1	0	11	-9	·	·	·
COc1ccc(-c2cc(C(=O)N3CCN(c4ncccn4)CC3)c3ccccc3n2)cc1OC	29	-12	2	0	11	·	·	·
CC(C)c1ccc(NC(=O)CCCC(=O)NCCc2ccccc2)cc1	21	-4	3	-3	53	21	-4	-25
Cc1ccc2[nH]c3nc(N/N=C/c4cccc(O)c4)nnc3c2c1	20	28	-3	33	-25	·	·	·
CCOC(=O)c1[nH]c2ccccc2c1NC(=O)CN1CCCCC1	5	1	-3	1	7	·	·	·
O=C(NC12CC3CC(CC(C3)C1)C2)c1cccc(OC(F)F)c1	-11	-26	3	-36	-4	·	·	·
CN(CC(=O)N1CCCCCC1)S(=O)(=O)c1ccccc1	-29	-22	-4	-74	-29	·	·	·
COc1cccc(-c2cc(C(=O)N3CCN(C(=O)c4ccco4)CC3)[nH]n2)c1	20	4	-1	-7	4	·	·	·
OCCNc1nc2ccccc2nc1NCCO	2	-10	-6	-2	1	·	·	·
Cc1ccc(N(CC(=O)N/N=C/c2cccnc2)S(=O)(=O)c2ccccc2)cc1	4	21	-1	-5	-7	·	·	·
CCNC(=O)/C(C#N)=C/c1c(N(Cc2ccccc2)Cc2ccccc2)nc2ccccn2c1=O	30	2	10	6	88*	27	-1	-26
COc1cccc(/C=N/NC(=O)COc2cccc3cccnc23)c1O	31	8	0	4	-6	·	·	·
Cc1cc2nnc(SCC(=O)NCc3cccs3)n2c2ccccc12	22	46	-1	-22	0	·	·	·
Cc1ccc(SCCc2cc[n+](CC(=O)c3ccccc3)cc2)cc1	4	0	-12	-6	10	·	·	·
